Results on six compounds are retold here after PubChem BioAssay (NCI).

About 79,000 compounds went through this panel and 15% of them were active in at least one assay; those are over-represented in the sample as a whole. Unmarked numbers belong to inactive results. The source made the active and inactive calls. Cut-off read from the data, not from the text of the source: active = growth inhibition above about 70%; inactive = the rest.

Assay [1] can be described thus: NCI Yeast Anticancer Drug Screen. Data for the rad50 strain (AID 155).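 Note: 0% = growth of vehicle-only cultures of the same strain.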 Conditions: S. cerevisiae rad50 strain growth inhibition, hits give high values. The method, boiled down: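 DNA repair mutant yeast, compound exposure, growth read-out; inhibition is taken relative to vehicle.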
Assay [2] is described as follows: NCI Yeast Anticancer Drug Screen. Data for the mec2-1 strain (AID 157). Conditions: S. cerevisiae mec2-1 strain, hits give high values. The method, boiled down: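 Test agents were screened against the mec2-1 yeast strain, with defined DNA repair or cell cycle alteration. Growth was scored as inhibition against vehicle-only controls.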
Assay [3] can be described thus: NCI Yeast Anticancer Drug Screen. Data for the sgs1 mgt1 strain (AID 161).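 Note: 0% = growth of cultures given vehicle only.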 Conditions: S. cerevisiae sgs1 mgt1 strain, hits give high values. The method, boiled down: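 Genetically altered yeast, compound exposure, growth inhibition relative to vehicle.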
The nature of assay [4]: NCI Yeast Anticancer Drug Screen. Data for the cln2 rad14 strain (AID 165).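 Note: 0% = growth equal to vehicle treated cultures.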 Conditions: S. cerevisiae cln2 rad14 strain, hits give high values. A digest of the protocol:
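Growth of compound-exposed yeast (cln2 rad14 genotype) measured and expressed as inhibition relative to vehicle.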

Assay [5] is described as follows: NCI Yeast Anticancer Drug Screen. Data for the bub3 strain (AID 167). Conditions: S. cerevisiae bub3 mutant strain, hits give high values. The method, boiled down:
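In this screen, a yeast mutant lacking normal mitotic checkpoint function is challenged with compound. Relative growth versus vehicle gives the inhibition value.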

Assay [6] in a line: NCI Yeast Anticancer Drug Screen. Data for the mlh1 rad18 strain (AID 175). Conditions: S. cerevisiae mlh1 rad18 strain growth inhibition, hits give high values. A digest of the protocol: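 In this whole-cell yeast screen, a strain with altered DNA damage repair is challenged with compound, and its growth is measured against matched vehicle-treated controls.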
Where [7] appears, read: at 5.0 µM (retest, dose inferred, filed as 0.5).
Setting [8] is: at 50.0 µM (retest, dose inferred, filed as 5.0).

For `CC(=O)O[C@H]1CC[C@@]2(C)C(=CC[C@@H]3[C@@H]2CC[C@]2(C)C(=O)[C@@H](CN4CC4)C[C@@H]32)C1`, the growth inhibition in assay [1] (setting [7]) was 2%; in assay [1] (setting [8]), 97% (active); in assay [1] (at 50.0 µM) it was 59.7%; in assay [2] (setting [7]) it was 7%; in assay [2] (setting [8]), 99% (active); in assay [2] (at 50.0 µM), 54%. For the same compound, the growth inhibition in assay [3] (setting [7]) is 22%; in assay [3] (setting [8]), 99% (active); in assay [3] (at 50.0 µM), 68.5%; in assay [4] (setting [7]), 5%; in assay [4] (setting [8]), 75% (active); in assay [4] (at 50.0 µM), 62.6%. Besides, the growth inhibition was 6% in assay [5] (setting [7]); 97% (active) in assay [5] (setting [8]); 39% in assay [5] (at 50.0 µM); 4% in assay [6] (setting [7]); 98% (active) in assay [6] (setting [8]); 62% in assay [6] (at 50.0 µM).

Consider `C[CH2][Sn]([Cl])([CH2]C)[CH2]C`, for which the growth inhibition in assay [1] (setting [7]) was 7%; in assay [1] (setting [8]) it was 87% (active); in assay [1] (at 50.0 µM) it was 98.3% (active); in assay [2] (setting [7]), 0%; in assay [2] (setting [8]) it was 84% (active); in assay [2] (at 50.0 µM), 98.1% (active). Besides, the growth inhibition is 0% in assay [3] (setting [7]); 91% (active) in assay [3] (setting [8]); 97.3% (active) in assay [3] (at 50.0 µM); -6% in assay [4] (setting [7]); 60% in assay [4] (setting [8]); 80.8% (active) in assay [4] (at 50.0 µM). Moreover, the growth inhibition in assay [5] (setting [7]) is -18%; in assay [5] (setting [8]), 83% (active); in assay [5] (at 50.0 µM) it was 98.2% (active); in assay [6] (setting [7]), 2%; in assay [6] (setting [8]) it was 92% (active); in assay [6] (at 50.0 µM), 98.2% (active).

Take `CCC[CH2][Sn]1([CH2]CCC)[O]CCN2CCN(CC[O]1)CC2`: the growth inhibition in assay [1] (setting [7]) was -4%; in assay [1] (setting [8]), 12%; in assay [1] (at 50.0 µM) it was 74.1% (active); in assay [2] (setting [7]), -4%; in assay [2] (setting [8]) it was 13%; in assay [2] (at 50.0 µM) it was 94% (active). In addition, the growth inhibition in assay [3] (setting [7]) is -3%; in assay [3] (setting [8]) it was 9%; in assay [3] (at 50.0 µM) it was 83.2% (active); in assay [4] (setting [7]), -5%; in assay [4] (setting [8]), 5%; in assay [4] (at 50.0 µM), 41.6%. Moreover, the growth inhibition was -2% in assay [5] (setting [7]); 10% in assay [5] (setting [8]); 53.1% in assay [5] (at 50.0 µM); -6% in assay [6] (setting [7]); 15% in assay [6] (setting [8]); 85.7% (active) in assay [6] (at 50.0 µM).

`c1ccc(C(c2ccccc2)c2cccnc2)cc1`: the growth inhibition in assay [1] (setting [7]) was 61%; in assay [1] (setting [8]), 97% (active); in assay [1] (at 50.0 µM) it was 89.2% (active); in assay [2] (setting [7]), 59%; in assay [2] (setting [8]), 98% (active); in assay [2] (at 50.0 µM), 91.2% (active). The growth inhibition was 16% in assay [3] (setting [7]); 98% (active) in assay [3] (setting [8]); 91.6% (active) in assay [3] (at 50.0 µM); 55% in assay [4] (setting [7]); 97% (active) in assay [4] (setting [8]); 88.9% (active) in assay [4] (at 50.0 µM). The growth inhibition is 52% in assay [5] (setting [7]); 98% (active) in assay [5] (setting [8]); 91.7% (active) in assay [5] (at 50.0 µM); 54% in assay [6] (setting [7]); 100% (active) in assay [6] (setting [8]); 90.8% (active) in assay [6] (at 50.0 µM).

Consider `CN(C)c1ccc(C(c2c(O)c3ccccc3oc2=O)c2c(O)c3ccccc3oc2=O)cc1`, for which the growth inhibition was 0% in assay [1] (setting [7]); 40% in assay [1] (setting [8]); 59.2% in assay [1] (at 50.0 µM); -8% in assay [2] (setting [7]); 26% in assay [2] (setting [8]); 65.6% in assay [2] (at 50.0 µM). Also, the growth inhibition in assay [3] (setting [7]) was 4%; in assay [3] (setting [8]), 42%; in assay [3] (at 50.0 µM), 60%; in assay [4] (setting [7]), -5%; in assay [4] (setting [8]), 13%; in assay [4] (at 50.0 µM), 18.5%. The growth inhibition in assay [5] (setting [7]) was -3%; in assay [5] (setting [8]), 16%; in assay [5] (at 50.0 µM) it was 34.3%; in assay [6] (setting [7]), -3%; in assay [6] (setting [8]), 13%; in assay [6] (at 50.0 µM), 51%.

Take `C[C@]12CCCC[C@@H]1CC[C@@H]1[C@@H]2C(=O)C[C@@]2(C)[C@H]1CC[C@]2(C)O`: the growth inhibition in assay [1] (setting [7]) is 6%; in assay [1] (setting [8]), 97% (active); in assay [1] (at 50.0 µM), 60.4%; in assay [2] (setting [7]), 0%; in assay [2] (setting [8]), 99% (active); in assay [2] (at 50.0 µM), 99% (active). Further, the growth inhibition in assay [3] (setting [7]) was 0%; in assay [3] (setting [8]), 99% (active); in assay [3] (at 50.0 µM), 50.3%; in assay [4] (setting [7]), 0%; in assay [4] (setting [8]), 97% (active); in assay [4] (at 50.0 µM), 20.6%. Moreover, the growth inhibition in assay [5] (setting [7]) was -4%; in assay [5] (setting [8]), 80% (active); in assay [5] (at 50.0 µM) it was 53%; in assay [6] (setting [7]) it was 30%; in assay [6] (setting [8]), 99% (active); in assay [6] (at 50.0 µM), 98% (active).
